# Screens (PubChem)
# An excerpt weighted towards active compounds, which were near 12% of everything screened.
# Sfp PPTase inh: Sfp phosphopantetheinyl transferase inhibition. Q9F4F7. Biochemical Sfp PPTase activity, qHTS. Potency, µM, most hits filed as inhibitors. hit rate 3.5% among 310,000;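 also: the enzyme is Sfp with the accession as filed and its product quenches rhodamine fluorescence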
#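 Fluorescence-quenching assay with 15 nM Sfp, 5 uM rhodamine-CoA and 12.5 uM BHQ-2-labelled ybbR peptide in pH 7.6 Hepes/MgCl2 buffer. Enzyme was pre-incubated with compound for 15 min at room temperature. Rate was taken from the 30-min fluorescence change (525/598 nm).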
# G9a block: blocks human histone lysine methyltransferase G9a; Potency, µM (doses to about 102 µM), hits mostly inhibitors; G9a H3K9 monomethylation, AlphaScreen, 2 h; hit rate 8.8% among 350,000; AID 504332; Q96KQ7; also: nearly all actives have a fitted effect of over 75% in size
# Target sequence (Q96KQ7 913-1193 limits assumed): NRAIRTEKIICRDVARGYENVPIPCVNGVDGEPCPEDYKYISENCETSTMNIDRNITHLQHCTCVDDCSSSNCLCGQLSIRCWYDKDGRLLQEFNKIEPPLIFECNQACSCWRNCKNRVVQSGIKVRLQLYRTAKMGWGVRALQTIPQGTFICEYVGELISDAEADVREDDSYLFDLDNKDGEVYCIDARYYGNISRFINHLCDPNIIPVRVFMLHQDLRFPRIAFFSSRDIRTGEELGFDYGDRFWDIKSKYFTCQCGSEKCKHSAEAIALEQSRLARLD
#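 Quantitative HTS format: methyltransferase activity on a biotin-tagged H3K9 peptide is measured by AlphaScreen, using a rabbit anti-monomethyl-H3K9 antibody with streptavidin donor and anti-IgG acceptor beads. Final levels are 20 nM enzyme, 500 nM peptide, 20 uM SAM; 2 h RT.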
# JMJD2A Tudor: JMJD2A Tudor domain (human) inhibition; O75164; AlphaScreen JMJD2A-Tudor / H3K4me3 peptide binding; Potency, µM (highest dose often 114 µM), usual class: inhibitors; hit rate 4.4% among 390,000; AID 504339; also: nearly all actives have a fitted effect of over 50% in size
# HP1b binding inh: inhibitors of HP1-beta chromodomain binding to methylated histone tails. P83916. AlphaScreen HP1-beta / biotin-H3K9me3 peptide binding. Potency, µM (highest dose often 114 µM), actives largely listed as inhibitors. hit rate 0.56% among 390,000. AID 540317; also: nearly all actives have a fitted effect of over 70% in size
# Target sequence (P83916 whole entry, looked up): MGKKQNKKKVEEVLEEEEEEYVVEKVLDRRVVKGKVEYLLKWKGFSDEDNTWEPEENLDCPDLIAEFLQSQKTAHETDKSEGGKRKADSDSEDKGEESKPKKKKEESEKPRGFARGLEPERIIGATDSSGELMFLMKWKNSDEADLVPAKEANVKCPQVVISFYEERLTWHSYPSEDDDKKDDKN
#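 Compound inhibition of the preformed complex between 50 nM HP1-beta and 50 nM biotinylated H3K9me3 peptide was read by AlphaScreen. Buffer was PBS pH 7.4 with 0.01% Tween-20. Incubations ran 30 min at room temperature, with 10 ug/mL donor/acceptor beads.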
# L3MBTL1 inh: inhibitors of human L3MBTL1; AlphaScreen L3MBTL1–H3K9me1 peptide binding; Potency, µM (series often up to 57.1 µM), most hits filed as inhibitors; hit rate 0.66% among 230,000; also: nearly all actives have a fitted effect of over 60% in size
#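 Displacement of a biotinylated histone H3(1-15) peptide monomethylated at Lys9 (75 nM) from L3MBTL1 (50 nM) was measured by AlphaScreen after a 30 min room-temperature compound incubation; cefsulodin titration served as intraplate control.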
# BAZ2B block: BAZ2B (human) inhibition; AlphaScreen BAZ2B-H3K14Ac peptide displacement; Potency, µM (highest dose often 114 µM), most hits filed as inhibitors; AID 504333; hit rate 4.4% among 360,000; also: nearly all actives have a fitted effect of over 60% in size
#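 Inhibition is scored as reduced AlphaScreen emission. The BAZ2B/b-H3(5-23)K14Ac complex (50 nM each) in PBS pH 7.4, 0.01% Tween-20 meets compound (up to 110 uM) for 30 min at RT before bead addition.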
# Numbers stand for hits; i = inactive; ? = inconclusive; nt = no result given; [ ] = remark or other dose. Calls follow the shape of the dose curve; as a rule, active = well fitted curve in the direction sought with a large enough effect; inconclusive = small, poorly fitted or top-dose-only effect, or another doubt; inactive = no such curve, though single readings can be large; an effect the other way counts as inactive or inconclusive.
SMILES,Sfp PPTase inh,G9a block,JMJD2A Tudor,HP1b binding inh,L3MBTL1 inh,BAZ2B block
CCOC(=O)c1ccc(CC(=O)c2ccc(O)c(O)c2O)o1,6.31µM,nt,i,?,?,31.6µM
COc1ccc(S(=O)(=O)N2CCN(Cc3ccc(Cl)cc3)CC2)cc1,i,2.5µM,10µM,?,i,?
CC(=O)N1CCN(C(=O)CCN(c2ccccc2)S(=O)(=O)c2ccc(C)cc2)CC1,nt,i[0.501 µM],i,i,i,i
Cc1nc2ccccc2c(=O)n1/N=C/c1ccc(O)c(O)c1O,7.08µM,1.26µM,14.1µM,?,nt,?
O=C(Nc1ccc(F)cc1F)c1cc2ccc3cccnc3c2[nH]1,nt,i,?,i,nt,i
Cc1c(Cl)cccc1NC(=S)NC1CC1,i,?,i,i,i,i
CCOc1ccc(Nc2nc(Cc3nnc(SCC(=O)NC4CCCCC4)n3C)cs2)cc1,i,i[12.7 µM],56µM,i,nt,50µM
CCc1ccc(N2C(=O)CS(=O)(=O)C23C(=O)N(Cc2ccccc2F)c2ccccc23)cc1 (stereo unspecified),nt,i,i,i,nt,i
COc1ccc2c3n([n+]([O-])c2c1)CCN=C3c1ccc(Cl)cc1,nt,i[2.33 µM],?,i,i,i
COc1ccc(Cn2c(-c3ccc(OC)cc3)n[nH]c2=S)cc1,i,2.8µM,?,i,nt,i
Cn1nnnc1SCCCNCc1cc(Cl)ccc1OCc1ccc(F)cc1,nt,i,i,i,nt,i
CCOc1ccccc1N1CCN(S(=O)(=O)c2cccs2)CC1,i,i,i,i,i,i
COc1ccc(-c2ccc3ccccc3n2)cc1,i,i[12.7 µM],i,i,i,i
O=C(CCS(=O)(=O)c1nc(-c2ccc3c(c2)OCO3)cc(C(F)(F)F)n1)Nc1ccccc1C(F)(F)F,nt,i,i,i,nt,i
COc1cccc(C2c3c(oc4ccccc4c3=O)C(=O)N2CCCN2CCOCC2)c1 (stereo unspecified),i,50.1µM,i,i,i,i
COc1ccccc1NC(=O)CCS(=O)(=O)c1cc2c3c(c1)CCN3C(=O)CC2,nt,20µM,?,i,nt,i
Cc1ccc(N=Cc2ccc(N(C)C)cc2)cc1,i,i,i,i,i,i
CCOC(=O)/C=C/S(=O)(=O)c1ccc(NC(C)=O)cc1,40µM,25µM,i,i,i,i
COc1ccc(S(=O)(=O)Nc2nc3ccccc3nc2Nc2cccc(C(=O)O)c2)cc1,i,45µM,i,i,nt,i
O=S(=O)(Nc1ccccc1O)c1cccc2cccnc12,i,?,i,i,i,i
Clc1ccc(N2CCN(c3ncnc4c3oc3ccccc34)CC2)cc1,i,i,i,i,i,i
CC1=C(C(=O)O)N2C(=O)C(NC(=O)c3c(F)cccc3F)C2SC1 (stereo unspecified),nt,45µM,i,i,i,?
Cc1ccc(NC(=S)N/N=C2/CCCCc3ccccc32)cc1,i,?,?,i,nt,?
Cc1ccc(S(=O)(=O)N(CC(=O)NCCc2ccc(Cl)cc2)c2ccccc2C)cc1,nt,i,i,i,nt,i
O=C(NC(=S)NN1CCCCC1c1cccnc1)c1ccc(Cl)cc1Cl (stereo unspecified),i,71µM,i,i,i,i
SMILES,Sfp PPTase inh,G9a block,JMJD2A Tudor,HP1b binding inh,L3MBTL1 inh,BAZ2B block
CCN(CC)C(=O)CC(c1ccc(N(C)C)cc1)c1c(OC)cc(OC)c2ccc(=O)oc12 (stereo unspecified),i,?,44.7µM,i,nt,?
CSc1nc2ncnc(N)c2[nH]1,i,44.7µM,79.4µM,i,nt,i
O=C(c1ccc(CSc2nc3ccncc3[nH]2)cc1)N1CCN(c2cccc(Cl)c2)CC1,i,45µM,?,i,i,35µM
COc1ccc(-c2nn(-c3ccccc3)cc2C(=O)O)cc1,i,?,i,i,i,i
S=C(NCc1ccco1)N1CCN(c2ccc(Cl)cc2)CC1,i,?,i,i,i,i
COc1ccc(COC(=O)N/N=C2/C[C@@H](O)[C@@H](O)[C@@H]3[C@@H]4C(=O)N(Cc5ccc6c(c5)OCO6)C(=O)[C@H]4CC[C@@H]23)cc1,i,nt,nt,nt,nt,nt
CC(C)(C)c1ccc(C(=O)N(Cc2ccc(F)cc2)Cc2ccco2)cc1,nt,?,i,i,nt,i
O=C(O)c1ccccc1Nc1ccccc1,i,24µM,i,i,i,i
O=C(Cc1cccc2ccccc12)Nc1ccccc1Br,i,i,i,i,i,i
C[N+]1(CC2COC3(CCCCC3)O2)CCCC1 (stereo unspecified),i,14µM,?,i,i,i
c1cc2c3c(cccc3c1)NC1(CCCC1)N2,nt,nt,?,i,nt,nt
Cc1cc(C)c(S(=O)(=O)Nc2cccc3nsnc23)c(C)c1,i,3.2µM,i,i,nt,i
CCC(C(=O)Nc1nc(C)c(C)s1)c1ccccc1 (stereo unspecified),50µM,i[0.501 µM],i,i,i[2.29 µM],50µM
CCOc1c(C)cc2[nH]c(CCC(=O)O)nc2c1C,i,13µM,i,i,i,i
CC(=O)/C(N=Nc1c(C)n(C)n(-c2ccccc2)c1=O)=C(\C)O,i,i,i,i,i,?
COc1ccc(C=C2C(=O)OC(C)(C)OC2=O)cc1OC,i,i[2.33 µM],i,i,i,i
Cc1ccc(/C=c2\s/c(=C(/C#N)C(=O)N3CCCC3)n(Cc3ccco3)c2=O)s1,13µM,?,?,i,i[11.4 µM],?
COc1ccc(OC)c(Nc2ncc3c(n2)CCN(Cc2cc(OC)c(OC)c(OC)c2)C3)c1,nt,?,i,i,nt,i
COC(=O)CCSc1nc2sc3c(c2c(=O)n1Cc1ccccc1)CCC(C(C)(C)C)C3 (stereo unspecified),nt,i,i,i,nt,i
O=C(N/N=C/c1ccccc1O)c1cc[n+]([O-])cc1,i,i,35.5µM,i,nt,20µM
CCc1ccccc1N(C)C(=O)c1cc2c(Cl)nc3ccc(C)cc3c2s1,nt,i,i,i,nt,i
COc1ccc(/C=N/NC(=O)c2ccc(-c3ccccc3)cc2)cc1O,i,i,i,i,i,i
Cc1ccccc1C(=O)Nc1ccc(C(=O)OCc2cc(=O)n3c4c(sc3n2)CCCC4)cc1,nt,?,i,i,nt,i
COc1cccc(OCCNCc2ccccc2)c1,i,7.9µM,6.3µM,i,i,?
